This excerpt belongs to a sample that is enriched for hits.
IDE exosite inh = exo-site inhibitors of human IDE, primary screen, biochemical, fluorescence anisotropy, probe displacement; purified IDE, FL-6b probe fluorescence polarization; stronger effect = lower value; actives 6.3% (n = 17,000); AID 1259349, 2017; z-score at 20 µM;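 active means z-score of -3 or lower, meaning strong loss of probe binding signal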;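 further: His-tagged human IDE residues 42-1019 made in E. coli with 30 nM FL-6b probe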
Active calls of the source: *.

SMILES | IDE exosite inh
COCC#Cc1ccc([C@@H]2[C@@H](CO)N3CCCCN(Cc4cccnc4)C[C@@H]23)cc1 | -1.1
COc1ccc2c3c(n(C)c2c1)[C@@H](CO)N(C(=O)C1CCOCC1)CC31CN(C)C1 | -0.84
C/C=C/c1ccc([C@H]2[C@@H](CO)N3C(=O)CN(C(=O)Cc4cccnc4)C[C@@H]23)cc1 | -1.7
Cc1ccccc1-c1ccc([C@H]2[C@H](CO)N3C(=O)CN(C(=O)NC4CCCC4)C[C@@H]23)cc1 | -21*
C[C@H](O)C#Cc1ccc([C@@H]2[C@@H](CO)N3CCCCN(CC4CCOCC4)C[C@@H]23)cc1 | 0.27
CO[C@@H]1CN(C)C(=O)c2cc(NC(=O)CC(F)(F)F)ccc2OC[C@H](C)N(CC2CC2)C[C@H]1C | -0.86
COCC(=O)N(C[C@H]1N[C@H](CO)[C@@H]1c1ccc(-c2ccccc2)cc1)C(C)C | 1.2
N#C[C@H]1[C@H](c2ccccc2-c2ccccc2)[C@@H](CO)N1C(=O)Cc1ccncc1 | 1.5
COCC(=O)N1CC(=O)N2[C@H](CO)[C@H](c3ccc(C#Cc4cccc(OC)c4)cc3)[C@@H]2C1 | -2.3
C[C@@H]1CN([C@@H](C)CO)C(=O)c2cc(NS(=O)(=O)c3ccccc3)ccc2O[C@@H](C)CCCCO[C@@H]1CN(C)C(=O)C1CCCCC1 | 0.062
N#C[C@@H]1[C@@H](c2ccc(-c3ccccc3)cc2)[C@H](CO)N1C(=O)Cc1ccccc1 | 3.9
N#C[C@H]1[C@@H](c2ccc(C3=CCCC3)cc2)[C@H](CO)N1C(=O)c1ccccn1 | 0.12
Cc1ccccc1-c1ccc(C2[C@@H]3CN(Cc4cccnc4)C[C@H]2N3)cc1 (some centres not stated) | -14*
Cc1cccc(S(=O)(=O)N2[C@@H]3CNC[C@H]2C3c2ccc(-c3ccncc3)cc2)c1 (some centres not stated) | 1.8
CC(C)C#Cc1ccc([C@@H]2[C@@H](CO)N3C(=O)CN(S(=O)(=O)c4ccccc4)C[C@H]23)cc1 | -1
CCCC#Cc1ccc([C@H]2[C@@H](CO)N[C@@H]2CN(C(C)=O)C2CCCC2)cc1 | -0.97
C/C=C/c1ccc([C@H]2[C@@H](CO)N(C(=O)c3cnccn3)C23CN(C(=O)C2CCC2)C3)cc1 | -0.5
C[C@@H]1CN([C@@H](C)CO)C(=O)c2cc(NC(=O)C3CCCCC3)ccc2O[C@@H]1CN(C)Cc1ccc2c(c1)OCO2 | 0.97
O=C(c1ccncc1)N1CC(=O)N2[C@H](CO)[C@@H](c3ccc(-c4ccccc4)cc3)[C@@H]2C1 | -0.24
OC[C@@H]1[C@@H](c2ccc(C#CC3CCCC3)cc2)[C@H]2CN(CCC(F)(F)F)CCCCN12 | 1.7
O=C(CC1CC1)N1CC(=O)N2[C@@H](CO)[C@H](c3ccc(-c4cccnc4)cc3)[C@@H]2C1 | 2.9
N#C[C@@H]1[C@H](c2ccc(C#Cc3ccccc3F)cc2)[C@@H](CO)N1C(=O)c1cccnc1 | -4*
O=C(NC1CCCC1)N1CCCCN2[C@@H](CO)[C@H](c3ccc(-c4cccnc4)cc3)[C@@H]2C1 | -2.9
N#C[C@@H]1[C@@H](c2ccc(-c3ccncc3)cc2)[C@@H](CO)N1C(=O)Cc1ccccc1 | 2
O=C(c1cccnc1)N1CC(=O)N2[C@H](C1)[C@@H](c1ccc(-c3cccnc3)cc1)[C@@H]2CO | -1.9
SMILES | IDE exosite inh
N#C[C@H]1N[C@H](CO)[C@H]1c1ccccc1 | 3.8
O=C1CN(Cc2ccccc2)C[C@H]2[C@@H](c3ccc(-c4ccccc4F)cc3)[C@@H](CO)N12 | 1.9
C[C@H]1CCCCO[C@H](CN(C)S(=O)(=O)c2cn(C)cn2)[C@@H](C)CN([C@@H](C)CO)C(=O)c2cc(N(C)C)ccc2O1 | 0.17
Cc1cccc(-c2ccc([C@H]3[C@H]4CN(C(=O)Cc5ccccn5)CC(=O)N4[C@H]3CO)cc2)c1 | -4.5*
C/C=C/c1ccc([C@H]2[C@@H](CO)N(Cc3ccc(F)cc3)[C@H]2CNC(C)=O)cc1 | 4.3
O=S(=O)(c1ccccc1F)N1CCCCN2[C@@H](CO)[C@H](c3ccc(-c4cccnc4)cc3)[C@@H]2C1 | 2.2
CC(C)(O)C#Cc1ccc([C@@H]2[C@H](CO)N3CCCCN(C(=O)c4cccnc4)C[C@@H]23)cc1 | 0.94
CC(=O)NC[C@@H]1[C@@H](c2ccc(C3=CCCC3)cc2)[C@@H](CO)N1C(=O)CN(C)C | 0.85
CN1CCCCN2[C@@H](CO)[C@H](c3ccc(C#Cc4ccccc4F)cc3)[C@@H]2C1 | -4.4*
C[C@@H]1CN([C@H](C)CO)C(=O)c2ccccc2-c2ccccc2CO[C@@H]1CN(C)S(=O)(=O)c1cccc(C#N)c1 | -0.39
COc1cccc(CN2CC3(CCN(C)CC3)c3c([nH]c4cc(OC)ccc34)[C@H]2CO)c1 | -1.1
CCC(=O)N1[C@H](CO)[C@H]2c3ccccc3N(S(=O)(=O)c3ccc(F)cc3)C[C@H]21 | 2.9
N#C[C@H]1N[C@H](CO)[C@H]1c1ccc(C#Cc2ccccc2F)cc1 | -0.075
